PubChem BioAssay (NCI)
The panel holds about 83,000 compounds, 20% with a hit somewhere; the sample as a whole holds those more often.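 Compound tested at a single concentration for 48 hours in 96-well plates; a percent growth value below 10 was scored as active.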 Values without a mark were called inactive. Activity calls are given as the source filed them.

What was measured:
Test in all cases: NCI-60 one-dose screen, 48 h (100 = growth as untreated, 0 = no growth, -100 = all killed)
[1] = tested on: HCT-15 colon; conditions: 10 µM unless noted
[2] = tested on: SNB-75 CNS; conditions: 10 µM
[3] = tested on: SNB-19 CNS; conditions: 10 µM unless noted
[4] = tested on: U251 CNS; conditions: 10 µM unless noted
[5] = tested on: PC-3 prostate; conditions: 10 µM unless noted
[6] = tested on: SK-MEL-5 melanoma; conditions: 10 µM unless noted
[7] = tested on: UACC-62 melanoma; conditions: 10 µM unless noted
[8] = tested on: LOX IMVI melanoma; conditions: 10 µM unless noted
[9] = tested on: SK-MEL-28 melanoma; conditions: 10 µM unless noted
[10] = tested on: HT29 colon; conditions: 10 µM unless noted

Row | Compound | growth [1] | growth [2] | growth [3] [%] | growth [4] | growth [5] | growth [6] | growth [7] | growth [8] | growth [9] | growth [10]
1 | CCCOC(=O)n1cccc1 | 107% | 75.4% | 100 | 107% | 91.6% | 109% | 91.5% | 89.8% | 116% | 
2 | COc1cc2c(c(OC)c1OC)-c1ccc(N)c(=O)cc1[C@@H](NC(C)=O)CC2 | 11.8% | 33.8% | 34.2 | 18% | 29.3% | -54.3% (active) | 30.8% | 25% | 61.8% | 
3 | N=C(N)c1ccc(-c2ccc(-c3ccc(-c4cccs4)s3)s2)cc1 | 101% |  |  | 91.2% | 89% | 91.4% | 93.3% |  | 102% | 95%
4 | COc1cc2c(cc1O)CCN1C[C@@H](CC(C)C)[C@@H](O)C[C@@H]21 | 106% | 107% | 102 | 92.1% | 86.3% | 107% | 93.1% | 97.8% | 106% | 
5 | O=[N+]([O-])c1ccc(OCCCOc2ccccc2)cc1 | 99.4% | 97.2% | 105 | 90.7% | 94.3% | 105% | 93.7% | 97.6% | 103% | 
6 | C=C1CC2(OC1=O)C(=O)N(CCCN1C(=O)C3(CC(=C)C(=O)O3)c3ccccc31)c1ccccc12 (centres undefined) | -28.1% (active) |  |  | 45.4% | 51.3% | 74.4% | 23.2% | -82.8% (active) | -13.8% (active) | -51.5% (active)
7 | COC(=O)c1cccc2c1N(C)c1c(cccc1C(=O)OC)CC2 | 97.9% | 106% | 111 | 111% | 97.4% | 106% | 98.7% | 87.7% | 120% | 
8 | CC(C)OC(=O)N1CCOCC1 | 101% | 86% | 98.5 | 101% | 86.9% | 106% | 98.6% | 102% | 101% | 
9 | CCCCC(CC)OC(=O)C(Br)CC (centres undefined) | 105% | 90.1% | 110 | 97.2% | 102% | 102% | 106% | 94.1% | 103% | 
10 | C=C(C)[C@@H]1C[C@@H]2Cc3ccc(Cl)c(C)c3N1O2 | 93% | 93% | 103 | 92.6% | 87.9% | 89.1% | 93.4% | 98.8% | 107% | 
11 | COc1ccc(C2=CC(c3cc(OC)c(OC)c(OC)c3)NC(=O)N2)cc1OC (centres undefined) | 27.5% | 2.17% (active) | 38.1 | 21.1% | 51% | 18.5% | 44.5% | 7.04% (active) | 40% | 
12 | COc1ccc(-c2ccc(-c3ccc(C(=N)N)cn3)s2)cc1OC | 99.8% |  |  | 88.3% | 93.5% | 88.7% | 98.1% |  | 98% | 65.5%
13 | COC(=O)c1cc2cc(-c3ccc(OC)cc3)cnc2[nH]1 | 11% | 62.5% | 42.4 | 12.6% | 7.32% (active) | 30.9% | 23.8% | 25.2% | 56.1% | 
14 | O=C(CCl)N(C1CCCCC1)C1CCCCC1 | 98.4% | 95.7% | 109 | 104% | 93.7% | 93.3% | 102% | -3.14% (active) | 104% | 
15 | CC(C)(C)OC(=O)NC(CSCc1ccccc1)C(=O)ON1C(=O)CCC1=O (centres undefined) | 103% | 105% | 106 | 105% | 91.3% | 114% | 112% | 104% | 120% | 
16 | CCc1cnc(=S)n(-c2ccccc2)c1 | 103% | 117% | 107 | 117% | 98.7% | 117% | 109% | 95.4% | 114% | 
17 | CCOC(=O)C1=C(C)NC(C)=C(C(=O)OCC)C1(C)C | 101% | 87.3% | 98.1 | 107% | 98.2% | 97.7% | 98.7% | 104% | 102% | 
18 | COc1ccc(-c2c(-c3cc(OC)c4c(c3)OCO4)noc2N)cc1 | 14.2% | 25.9% | 34.4 | 16.4% | 25.6% | -54.4% (active) | 32.7% | 15.4% | 58.8% | 
19 | COc1ccc2c(c1)[nH]c(=O)c1c3cc(OC)ccc3cn21 | 4.49% (active) | 74.8% | 25.8 | -47.6% (active) | 0.628% (active) | 5.31% (active) | 41.9% | -76.9% (active) | 62.3% | 
20 | COc1cc(-c2nc(-c3nc4ccc(Cl)cc4[nH]3)cc3c2[nH]c2ccccc23)cc(OC)c1OC | 72.8% |  |  | 80.1% | 53.2% |  | 33.6% | 67.8% | 99.8% | 75%
21 | COc1cc(C(=O)/C=C/c2c(C)n([O-])c3ccc(C(F)(F)F)cc3[n+]2=O)cc(OC)c1OC | 86.1% |  |  | 87.1% | 91.8% | 102% | 91.4% | 88.4% | 98.8% | 5.72% (active)
22 | C=C[C@@H]1C[C@@H]2Cc3cc(F)ccc3N1O2 | 104% | 99.7% | 109 | 99.3% | 102% | 108% | 100% | 104% | 115% | 
23 | Cc1ccc(Cc2c(C=O)nc(N)[nH]c2=O)c2ccccc12 | 101% | 93% | 98.5 | 95.3% | 88.8% | 107% | 110% | 96.2% | 104% | 
24 | COc1cc(C2C3=C(COC3=O)Nc3cc4c(cc32)CCC4)cc2c1OCO2 (centres undefined) | 14.8% | 46.3% | 42.9 | 27.5% | 20.4% | -42.4% (active) | 43.7% | 13.9% | 59.1% | 
25 | COc1ccc2c(c1)OC1=C(C(=O)OC1)C2c1cc(OC)c2c(c1)OCO2 (centres undefined) | 19.2% | 36.5% | 29 | 19.9% | 22% | -54.3% (active) | 39.7% | 17.2% | 64.4% | 
26 | N[C@H]1CN(C(=O)c2cc3cc(Br)c(F)c(F)c3[nH]2)C[C@@H]1O | 102% |  |  | 95.9% | 93.6% |  | 93.6% | 89.6% | 106% | 103%
27 | COc1ccc2c(c1)[nH]c(=O)c1c3cc(C)c(C)cc3cn21 | -87.5% (active) | 84.8% | 25.6 | -97.1% (active) | -54.9% (active) | 10.3% | 42.5% | -99.2% (active) | -7.4% (active) | 
28 | COc1ccc(C2=Nn3c(nnc3-n3nc(C)cc3C)SC2)cc1 | 17.1% |  |  | 15.5% | 9.91% (active) | 0.149% (active) | 39.5% | 26.9% | 54.8% | -17% (active)
29 | Nc1ncnc2c1c(-c1ccc(Oc3ccccc3)cc1)nn2C[C@@H]1SSC[C@@H]1O | 64.6% | 5.33% (active) | 60.7 | 37.5% | 55.4% | -86.4% (active) | -81.1% (active) | -20.5% (active) | 2.67% (active) | 
30 | O=C1Nc2ccc3c(c2/C1=C\c1cc2c(cc1Br)OCO2)OCO3 | 22.9% | -37.7% (active) | 42 | 13.4% | 16.6% | -19.9% (active) | 43.9% | -29.5% (active) | 19.4% | 
